Source: PubChem BioAssay (Pan Lab, Icahn School of Medicine at Mount Sinai)
RBX1-CUL1 inh = human ROC1-CUL1 E3 ligase inhibition; inhibition, % at 10 µM; AID 1347404; actives 0.6% (n = 140,000); in vitro K48 di-Ub FRET, acceptor:donor ratio, 45 min; in the data active = inhibition above about 25%
* = called active by the depositor. The full list was thinned out, with hits kept by preference.

SMILES	RBX1-CUL1 inh
CC(C)(O)C(=O)/C=C/c1ccccc1	13
Cc1cnnn1-c1ccc(C(=O)N(C)c2ccccc2)cc1	4
CC(C)Nc1nc(NC(C)C)nc(SCCOc2ccccc2)n1	-2
CC(C)C1=NN2C(=N)/C(=C\c3cn(Cc4cccc5ccccc45)c4ccccc34)C(=O)N=C2S1	9
O=C(O)CSc1cc(NS(=O)(=O)c2ccccc2)c2ccccc2c1O	37*
c1ccc(CSc2nc3ccccc3o2)c(CSc2nc3ccccc3o2)c1	-1
CN=C1CC=C(Br)C=C(C(=O)/C=C/c2cccc(OC)c2)C1=O	44*
CC(C)(C)c1ccc(N)c([N+](=O)[O-])c1	1
O=C(O)c1sccc1-c1ccsc1	7
CCOc1ccc(/C=C2/C(=O)NN(c3ccc(Cl)cc3)C2=O)cc1OC	-7
COc1ccc(C2CC(c3ccccc3)=Nc3nc(NC(=O)c4ccc(C)cc4)nn32)cc1 (configuration not stated)	4
O=C(CSc1n[nH]c(-c2ccccc2)n1)c1ccc(O)c(O)c1	27*
Cc1ccsc1/C=C1/C(=O)NC(=S)N(c2cccc(Cl)c2Cl)C1=O	54*
c1ccc(-c2ccc(-c3cccc(-c4ccc(-c5ccccc5)s4)c3)s2)cc1	-11
Cc1cccc(C2C3(OC(c4ccccc4)C24C(=O)c2ccccc2C4=O)C(=O)c2ccccc2C3=O)c1 (configuration not stated)	6
Cc1oc2cc(OC(C)C)ccc2c(=O)c1Oc1ccccc1F	0
COc1ccc2c(c1)C(=O)N(c1ccc(C)cc1C)C(=O)C2C=Nc1ccc(C)cc1 (configuration not stated)	-4
O=C(O)COc1ccccc1/C=C1\C(=O)Nc2ccc(Br)cc21	5
O=C1NN(c2ccc(Br)cc2)C(=O)/C1=C\c1ccc2c(c1)OCO2	8
CCN(CC)c1ccc(/C=C2/C(=O)NN(c3cccc(Br)c3)C2=O)cc1	0
O=C1N(c2ccccc2)N=C(c2ccccc2)C1(Br)Br	60*
Cc1nc2ccccc2n1CC(=O)NCCCN1CCOCC1	-6
COc1ccc(OC)c(NS(=O)(=O)c2cccc3cccnc23)c1	1
Cc1ccc(Cl)cc1NC(=O)c1cccnc1	0
CCCCOC(=O)COc1cc2oc(=O)c(CCC)c(C)c2cc1Cl	1
